Among the data in PubChem BioAssay (EPA / NIEHS) are AC50 and outcome values, retold here.

More than one record can exist for a structure, and the calls need not agree. Calls of active or inactive are those of the source. How the source made its calls: active means hit-call score of the fitted dose curve at least 0.9, where 1 is the maximum; inactive means score below 0.9.

The test in a line: BSK_BE3C_SRB: Viability Assessment in the BioMAP Diversity Plus: BE3C Assay (AID 2283028).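 On AC50: fitted both ways so AC50 may mark signal gain or loss versus DMSO.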 The settings on record: primary human bronchial epithelial cells. The procedure: BSK_BE3C is a cell-based, multiplexed-readout assay that uses bronchial epithelial cell, a human lung primary cell, with measurements taken at 24 hours after chemical dosing in a 96-well plate.BSK_BE3C_SRB is an assay component measured in the BSK_BE3C assay. It measures 0.1% sulforhodamine related to cell death using Sulforhodamine staining technology.Data from the assay component BSK_BE3C_SRB was analyzed into 1 assay endpoint. This assay endpoint, BSK_BE3C_SRB, was analyzed with bidirectional fitting relative to DMSO as the negative control and baseline of activity. Using a type of viability reporter, gain or loss-of-signal activity can be used to understand changes in the signaling. Furthermore, this assay endpoint can be referred to as a primary readout, because this assay has produced multiple assay endpoints where this one serves a signaling function. To generalize the intended target to other relatable targets, this assay endpoint is annotated to the cell morphology intended target family, where the subfamily is cell conformation.
The levels of cell surface (or secreted, indicated by the prefix "s") biomarker endpoints were measured by ELISA. Overt cytotoxicity to cells in confluent adherent cultures (all systems other than the BT system) was assessed by measuring total protein levels using sulforhodamine B (SRB) staining in parallel cultures at the time of biomarker measurements, indicated as SRB endpoints. For proliferation assays for adherent cell types, individual cell types are cultured at sub-confluence and relative cell numbers quantified by SRB staining at time points optimized for each system (48 h: 3C and CASM3C systems; 72 h: BT and HDF3CGF systems; 96 h: SAg system). SRB was performed by staining cells with 0.1% SRB after fixation with 10% TCA and reading wells at 560 nm.Viability and proliferation of PBMC (T cells) was quantified by Alamar Blue reduction for the SAg and BT systems. For PBMC viability (referred to as PBMC Cytotoxicity within the assay endpoint names), cells were plated (75,000/well in a 96-well plate) and then chemical samples added for 1 h before addition of activators, SEB and TSST-1 (20 ng/mL final concentration each). Cells were incubated for 90 h. Then, Alamar Blue (20 uL/well) (Invitrogen, Cat DAL1100) was added for 6 h, and the plates were read with a fluorescence microplate reader at 546/580 nm (excitation/emission). For PBMC proliferation, cells were plated and activated as above but incubated for only 16 h prior to addition of Alamar Blue. Plates were read after 6 h.
As to `CC(=O)C1(C)CC2=C(CCCC2(C)C)CC1C` (stereo not given), the AC50 (commonly the concentration giving half of the maximal activity seen) was 27.1 µM (active). As to `CC(CN=Cc1ccccc1O)N=Cc1ccccc1O` (stereo not given), the outcome was inactive. The same measure, in the same setting: next, `CSCCC=O`: “inactive”; `c1ccc(Oc2ccccc2)cc1`: “inactive”; `CS(=O)(=O)c1ccc(C2=C(c3ccccc3)C(=O)OC2)cc1`: “inactive”. The same measure, in the same setting: to `CC(=O)c1c(C)c([N+](=O)[O-])c(C(C)(C)C)c([N+](=O)[O-])c1C` belongs “inactive”. `Oc1c(Cl)cc(Cl)c(Cl)c1Cc1c(O)c(Cl)cc(Cl)c1Cl`: the AC50 was 5.21 µM (active). Turning to `C1=CC2C3C=CC(C3)C2C1` (stereo not given), the result was inactive. Same read-out and setting: next, `CCOC(=O)C(C#N)=C(c1ccccc1)c1ccccc1`: “inactive”; `CN(C)C(=S)SC(=S)N(C)C`: “inactive”; `O=C(Nc1ccc2c(O)c(N=Nc3ccc(N=Nc4ccc(S(=O)(=O)O)cc4)cc3)c(S(=O)(=O)O)cc2c1)c1ccccc1`: “inactive”.

In the case of `CC(=O)Nc1ccc(C(=O)CCl)cc1`, the result was inactive. In the case of `COc1ccc(OC)c(N=Nc2c(O)ccc3ccccc23)c1`, the AC50 was 5.55 µM (active). `CCN(CC)C(=O)N(CC)CC`: the result was inactive. On the same count and under the same terms, next, `CC(C)(N=C=O)c1cccc(C(C)(C)N=C=O)c1`: “inactive”; `O=CN1CCOCC1`: “inactive”. On the same count and under the same terms, next, `C=C(C)C(=O)OCCOCCOCCOCCOC(=O)C(=C)C`: “inactive”; `CS(=O)(=O)OCCCCOS(C)(=O)=O`: “inactive”. Still for that read-out and setting: next, `O=C1OC[C@H](Cc2cccc(O)c2)[C@H]1Cc1cccc(O)c1`: “inactive”. Turning to `CCC(C)c1cc([N+](=O)[O-])cc([N+](=O)[O-])c1OC(=O)OC(C)C` (stereo not given), the AC50 is 29.4 µM (active). Consider `C=C(C)C(=O)OCCOCCOCCOC(=O)C(=C)C`, for which the result was inactive.

Regarding `COc1ccc(CCN2CCC(Nc3nc4ccccc4n3Cc3ccc(F)cc3)CC2)cc1`, the outcome was inactive. As for `C=C(C)C(=O)OCC(CC)(COC(=O)C(=C)C)COC(=O)C(=C)C`, the outcome was inactive. Regarding `C=C(C)[C@H]1CC=C(C)C(=O)C1`, the result was inactive. Consider `CC=Cc1ccc(OCC)c(O)c1`, for which the outcome was inactive. On the same count and under the same terms, to `CCCCCC(C=O)=Cc1ccccc1` belongs “inactive”; to `Clc1cc(Cl)c(-c2c(Cl)c(Cl)cc(Cl)c2Cl)cc1Cl`, “inactive”; to `c1ccc2cc(Nc3ccc(Nc4ccc5ccccc5c4)cc3)ccc2c1`, “inactive”. Same read-out and setting: next, `COc1cc(Cl)c(OC)cc1N`: “inactive”. As to `CC1(C)CCC[C@]2(C)[C@H]3CCO[C@]3(C)CC[C@@H]12`, the AC50 was 30 µM (active) and the result was inactive. With `O=C1c2ccccc2C(=O)c2c(O)ccc(O)c21`, the result was inactive. Still for that read-out and setting: next, `Cc1cc(CCC(=O)OCCOCCOCCOC(=O)CCc2cc(C)c(O)c(C(C)(C)C)c2)cc(C(C)(C)C)c1O`: “inactive”. Regarding `c1ccc(CCc2ccccc2)cc1`, the AC50 was 33.2 µM (active).

Take `CCCCN(CCCC)C(=O)N(CCCC)CCCC`: the AC50 was 7.45 µM (active).

Turning to `CN(c1nccc(=O)[nH]1)C1CCN(c2nc3ccccc3n2Cc2ccc(F)cc2)CC1`, the outcome was inactive. Same read-out and setting: to `CCCCOC(=O)CCCCCCCC(=O)OCCCC` belongs “inactive”. Same read-out and setting: next, `CCCCCCC(CO)CCCC` (stereo not given): “inactive”.

For the compound `CCCCCCCCCCCCCCCC(=O)OC/C=C(C)/C=C/C=C(C)/C=C/C1=C(C)CCCC1(C)C`, the outcome was inactive. Same read-out and setting: to `C[C@@H]1CCN(C(=O)[C@H](CCCN=C(N)N)NS(=O)(=O)c2cccc3c2NC[C@H](C)C3)[C@@H](C(=O)O)C1` belongs “inactive”.
